Laboratory results taken from PubChem BioAssay AID493027 (The Scripps Research Institute Molecular Screening Center, 2011).
Hit rate of the full screen: of about 2,000 compounds, about 45 (2%) were called active.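 How the source made its calls: active means inhibition above the screen-wide mean inhibition plus 3 SD (cut at about 44% in these data); inactive means the rest.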 The full list was thinned out, with actives kept by preference.

biological target: Perilipin-1 (Homo sapiens) + 1-acylglycerol-3-phosphate O-acyltransferase ABHD5 (Homo sapiens) (UniProt O60240+Q8WTS1); test: blockers of ABHD5 binding to perilipin-1 – cell lysate, split luciferase complementation, luminescence, NIH validation set, pilot screen (AID 493027);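 further: 0% = DMSO wells with the 100% control not disclosed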; conditions: split G. princeps luciferase complementation, 4 h; at 7.9 µM, hits give high values
Sequence (O60240 whole entry, looked up): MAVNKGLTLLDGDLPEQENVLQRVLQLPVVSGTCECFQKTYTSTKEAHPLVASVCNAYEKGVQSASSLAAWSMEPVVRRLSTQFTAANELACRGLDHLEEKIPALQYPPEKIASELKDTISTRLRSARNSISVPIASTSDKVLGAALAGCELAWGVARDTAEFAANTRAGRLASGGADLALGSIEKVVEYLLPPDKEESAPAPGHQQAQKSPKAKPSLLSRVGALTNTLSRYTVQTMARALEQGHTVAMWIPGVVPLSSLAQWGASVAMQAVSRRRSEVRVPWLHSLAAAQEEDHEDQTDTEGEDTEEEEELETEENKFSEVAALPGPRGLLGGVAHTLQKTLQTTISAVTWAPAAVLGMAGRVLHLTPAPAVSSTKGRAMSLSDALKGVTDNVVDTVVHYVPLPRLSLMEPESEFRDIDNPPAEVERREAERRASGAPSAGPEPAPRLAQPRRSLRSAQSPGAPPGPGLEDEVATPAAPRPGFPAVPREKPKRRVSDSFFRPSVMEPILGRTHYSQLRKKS
Sequence (Q8WTS1 whole entry, looked up): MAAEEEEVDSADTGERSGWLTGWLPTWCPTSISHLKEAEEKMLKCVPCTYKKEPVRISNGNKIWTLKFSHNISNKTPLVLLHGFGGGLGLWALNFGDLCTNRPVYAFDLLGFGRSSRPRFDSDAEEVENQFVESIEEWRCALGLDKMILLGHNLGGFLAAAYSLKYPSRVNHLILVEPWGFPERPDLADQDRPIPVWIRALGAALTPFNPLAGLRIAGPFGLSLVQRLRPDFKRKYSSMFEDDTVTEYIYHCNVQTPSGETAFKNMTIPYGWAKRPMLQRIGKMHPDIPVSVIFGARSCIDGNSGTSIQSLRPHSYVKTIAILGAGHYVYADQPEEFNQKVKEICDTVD

Structure (SMILES)	inhibition
CC(C)C1Cc2[nH]c(=O)c(C(=O)O)cc2CO1 (stereo not given)	-7.52% (inactive)
CCNC1=C(Cl)C(=O)c2ccccc2C1=O	-12.7% (inactive)
O=C1CCCCCN1Cc1ccccc1	-0.49% (inactive)
O=C(Nc1ccccc1)OCC1CCCN2CCCCC12 (stereo not given)	-5.9% (inactive)
S=C(NCc1ccccc1)NCc1cccc(CNC(=S)NCc2ccccc2)c1	4.65% (inactive)
c1cc(-c2ccncc2)ccn1	-6.1% (inactive)
CCCCNC(=O)NS(=O)(=O)c1ccc(C)cc1	-10.7% (inactive)
COc1ccc(OC)c(-n2c(Cn3c(-c4ccccn4)nc4ccccc43)n[nH]c2=S)c1	-10.2% (inactive)
Cc1cc(-c2nn(-c3ccccc3F)cc2CN2CCC(O)CC2)c(C)s1	-2.82% (inactive)
O=C(Nc1cccc(Cl)c1)N1CCN2C(=O)c3ccccc3C12c1ccccc1 (stereo not given)	6.94% (inactive)
Cc1ccccc1C(=O)NCC(=O)O	0.22% (inactive)
Cc1ccc2[nH]c3c(c2c1)CCNC3=O	-4.86% (inactive)
CC(C)[N+]1(C)[C@@H]2CC[C@H]1CC(OC(=O)C(CO)c1ccccc1)C2 (stereo not given in full)	-5.55% (inactive)
COc1ccc(CCNC(=O)c2c(O)c3c([nH]c2=O)CCCC3)cc1	3.26% (inactive)
CN(C)CCCN1c2ccccc2Sc2ccccc21	-3.33% (inactive)
CC(=O)c1cccc(NC(=O)N[C@@H](CC(C)C)C(=O)O)c1	-3.15% (inactive)
COc1ccc(C2C(=O)c3ccccc3C2=O)cc1	-2.92% (inactive)
CC[n+]1c(C)sc2cc(C)ccc21	0.88% (inactive)
CS(=O)(=O)Nc1cccc(C(=O)CC2(O)C(=O)Nc3ccc(Br)cc32)c1 (stereo not given)	-3.35% (inactive)
COc1ccc(C(=O)Nc2nc3ccccc3c(=O)[nH]2)cc1	-4.92% (inactive)
COC(=O)c1ccc2c(c1)C(=O)/C(=C/c1ccc(O)cc1)O2	7.53% (inactive)
COc1ccc(/C=C2\CCc3ccccc3C2=O)c(OC)c1OC	-0.86% (inactive)
COc1ccc2[nH]c3c(=O)n(/N=C/[C@H]4C(C)C=C(C)CC4C)c(=O)[nH]c3c2c1 (stereo not given in full)	23.9% (inactive)
N#C/C(=C\c1ccc(O)c(O)c1)C(=O)NCCCc1ccccc1	37.9% (inactive)
CCc1oc2ccccc2c1C(=O)c1cc(Br)c(O)c(Br)c1	57.3% (active)

Structure (SMILES)	inhibition
O=C(/C=C/c1ccc2c(c1)OCO2)NCc1ccc(F)cc1	-2.57% (inactive)
CCOc1ccc(CC2CCC(=O)NC2=O)cc1 (stereo not given)	3.55% (inactive)
COc1ccc(C(=O)/C=C/c2ccc(OC(=O)c3cc(OC)c(OC)c(OC)c3)cc2)cc1	26.9% (inactive)
CCOc1ccc2ccccc2c1CNc1nnnn1C	-8.53% (inactive)
CSCCC(NC(C)=O)C(=O)Oc1ccc2c3c(c(=O)oc2c1)CCCC3 (stereo not given)	4.14% (inactive)
Cc1cc(O)c2/c(=N\N)c(-c3csc(C)n3)coc2c1	5.2% (inactive)
O=C(OCCN1CCCC1)C1(c2ccccc2)CCCC1	-8.49% (inactive)
O=C1NC2(Nc3ccccc31)C(=O)Nc1ccc(Br)cc12 (stereo not given)	0.88% (inactive)
COc1ccc(Cc2noc(CN(C)CC3(N4CCOCC4)CCCCC3)n2)cc1OC	-1.95% (inactive)
COc1ccc(C2C(C#N)=C(N)Oc3cc(C)[nH]c(=O)c32)c(OC)c1OC (stereo not given)	-14.5% (inactive)
CC(=O)N1CCN2C(=O)C1CCCC(=O)c1cc(C(C)C)ccc12 (stereo not given)	0.46% (inactive)
N#C/C(=C/c1ccccc1)C(=O)NCc1ccccc1	53.3% (active)
CCN(CC)C(=O)c1ccc(O)c(OC)c1	-1.24% (inactive)
Oc1[nH]c2ccccc2c1C1=NCCCC1	-6.01% (inactive)
CC1(C)c2ccccc2N2CC(=O)N(CC(N)=O)C21C (stereo not given)	4.18% (inactive)
O=C(Nc1ccc(Cl)cn1)Nc1ccccc1Cl	-3.38% (inactive)
CC(C)N1C(=O)/C(=C\c2nc3ccccc3c(=O)[nH]2)c2ccccc21	70.2% (active)
COc1cc(/C=C/C(=O)CC(=O)/C=C/c2ccc(O)c(OC)c2)ccc1O	50.4% (active)
O=Cc1ccc(OC(=O)c2cccnc2)cc1	-5.64% (inactive)
CCOc1cc2c3c(c1)C(C)=CC(C)(C)N3C(=O)C2=O	43.5% (active)
COc1ccc(/C=C/C(=O)c2cc3cccc(OC)c3oc2=O)cc1	60.6% (active)
Cc1ccc2c(c1)OC(=O)CC2c1ccccc1 (stereo not given)	-5.39% (inactive)
CCc1ccc(/C=C2\Oc3cc(OC(=O)N4CCOCC4)ccc3C2=O)cc1	17.4% (inactive)
CC(=O)c1c(C)c(C)c2n1CCn1c(C)ccc1-2	5.75% (inactive)
CC(=O)Oc1ccc2occ(/C=N/c3cc(=O)[nH]c(=S)[nH]3)c(=O)c2c1	-1.72% (inactive)

Structure (SMILES)	inhibition
CCCC(=O)Nc1ccccc1NC(C)=O	-6.46% (inactive)
CS(=O)(=O)Oc1ccc2c(c1)O/C(=C\C=C\c1ccccc1)C2=O	58.8% (active)
O=C(Cc1ccccc1[N+](=O)[O-])NCCCN1CCOCC1	-7.14% (inactive)
O=C(/C=C/c1ccco1)N1CCN(c2ccccc2)CC1	4.55% (inactive)
c1ccc2c3c(c(CN4CCCCC4)cc2c1)COC3	-4.68% (inactive)
C=CCc1ccc(OCC(O)COc2ccc(CC=C)cc2OC)c(OC)c1	-1.62% (inactive)
COc1ccccc1C(=O)c1cc2ccc(O)cc2oc1=O	4.61% (inactive)
Cc1nc(C)c(C)nc1C	-2.64% (inactive)
COc1ccccc1NC(=O)C12CCC(C)(C(=O)C1)C2(C)C (stereo not given)	-0.67% (inactive)
O=C(NCc1ccccc1Cl)NC(=O)c1ccccc1	-2.42% (inactive)
O=c1c(-c2ccc3c(c2)OCCO3)coc2cc(OC3OC(CO)C(O)C(O)C3O)ccc12 (stereo not given)	-4.41% (inactive)
COCCn1c(SCCOc2ccccc2)nc2ccccc2c1=O	-7.89% (inactive)
COc1cc2c(cc1OC)-c1nnc(C)n1C(C)(C)C2	-2.21% (inactive)
Cc1ccc(NCCC(=O)c2ccccc2)cc1Cl	-2.97% (inactive)
COc1ccc(C(=O)N2c3cc4c(cc3C(C)=CC2(C)C)OCO4)cc1	-4.62% (inactive)
O=C(O)/C=C/c1ccc(O)c(O)c1	-2.22% (inactive)
COc1cc(NC(=S)NN2CCN(C)CC2)cc(OC)c1OC	-10% (inactive)
COc1ccc2c(c1O)Cc1ccccc1C2=O	12% (inactive)
O=C(Nc1cccc(Oc2c(F)c(F)c(F)c(F)c2F)c1)N1C[C@@H]2C[C@@H](C1)c1cccc(=O)n1C2	9% (inactive)
COc1ccc2cc(C(=O)OC(C)C)sc(=O)c2c1OC	3.53% (inactive)
CC(CCCC(C)(C)O)NC(=O)c1ccc(OC2CCN(C(=O)C3CC3)CC2)cc1 (stereo not given)	-7.27% (inactive)
Cc1ccccc1C(=O)NNc1ncnc2c1cnn2C	-10.4% (inactive)
CCN1/C(=C/C=C/C=C/c2sc3ccccc3[n+]2CC)Sc2ccccc21	52.7% (active)
COc1cc2cc(C)nc(Cc3cccc4ccccc34)c2cc1OC	16.5% (inactive)
COc1cc2c3c(c1)C1(C(=O)N3C(C)(C)C=C2C)C(C#N)=C(N)Oc2cc(C)oc(=O)c21 (stereo not given)	-0.82% (inactive)

Structure (SMILES)	inhibition
COc1ccc(CN(CCC(c2ccccc2)c2ccc(OC(C)C)cc2)C(=O)CCl)cc1OC (stereo not given)	64.4% (active)
O=C(O)c1cc(-c2ccccc2)nc2ccccc12	-6.78% (inactive)
CCc1cc2c(=O)c(-c3nc(C)cs3)coc2cc1OC(C)C(=O)NCCO (stereo not given)	-3.43% (inactive)
Cc1ccc(C2=NOC(=O)/C2=C\C=C\c2ccccc2)cc1	95.6% (active)
COc1cccc(-n2c(C)c3c(OC)cccc(=O)c3c2C)c1	12% (inactive)
COc1ccc(C2OC[C@H]3O[C@H](O)[C@H](NC(C)=O)[C@@H](O)[C@@H]3O2)cc1 (stereo not given in full)	-8.14% (inactive)
CC[n+]1ccc2cc(OC)c(OC)cc2c1Cc1ccc(OC)c(OC)c1	-12.6% (inactive)
COc1ccc(CCN(C)CC(=O)Nc2cc(C)nc3ccccc23)cc1OC	3.27% (inactive)
COc1cc(OC)cc(C(=O)N[C@@H](CCSC)c2nc3ccccc3[nH]2)c1	2.97% (inactive)
COc1cc(=O)n(C)c2ccccc12	-0.74% (inactive)
CC1(c2ccccc2)CC(C)(C)N2C(=O)C(=O)c3cccc1c32 (stereo not given)	65.7% (active)
CC(C)=CCCC(C)CN1CCC(N2CCC(C(=O)N3CCCC3)CC2)CC1 (stereo not given)	-9.96% (inactive)
COc1ccccc1/C=C/C(=O)c1c2c(c(C)[nH]c1=O)CCCC2	28.8% (inactive)
COc1ccc(C2C3C(C)=NN=C3CC(C)(O)C2C(C)=O)cc1 (stereo not given)	-2.63% (inactive)
CC(=O)CCc1oc2ccccc2c1-c1ccccc1	-1.83% (inactive)
COc1ccc2[nH]c(C)c(CN3CCC(C)CC3)c(=O)c2c1	-4.96% (inactive)
NS(=O)(=O)c1cc2c(cc1Cl)NC(C1C[C@H]3C=C[C@@H]1C3)NS2(=O)=O (stereo not given in full)	0.4% (inactive)
Cc1ccc(S(=O)(=O)N[C@@H](Cc2ccccc2)C(=O)CCl)cc1	82.3% (active)
COc1ccc(C(=O)OCc2cc3cccc(C)c3[nH]c2=O)cc1	-1.47% (inactive)
COc1cccc(/C=C/C(=O)c2c(O)cc(C)oc2=O)c1O	47.8% (active)
CC(=O)N(CCC(Cc1ccccc1)c1ccco1)Cc1ccco1 (stereo not given)	40.8% (inactive)
COC(=O)c1cc(-c2ccc(C)o2)nc2ccccc12	78% (active)
COc1cccc2cc(-c3ccccc3)c(=O)oc12	-3.48% (inactive)
COc1ccc2c(c1)C=CC1(O2)N(CCO)c2ccccc2C1(C)C (stereo not given)	45.5% (active)
CC1(C)CC(CC(=O)Nc2nccs2)(c2ccccc2)CCO1 (stereo not given)	-1.2% (inactive)
